Laboratory results from PubChem BioAssay (NCATS).
“And” between values parts separate entries of the source, which are not always exact repeats. Equal values may be shown once. Results filed as inconclusive are left out. Values without a mark were called inactive. The source made the active and inactive calls. Calls come from the whole dose curve; as a rule, active = well fitted curve in the direction sought with a large enough effect; inconclusive = small, poorly fitted or top-dose-only effect, or another doubt; inactive = no such curve, though single readings can be large; an effect the other way counts as inactive or inconclusive.

Experiments:
[1] = Viability qHTS for spleen associated tyrosine kinase inhibitor (SYKi) drug resistant MV4-11 cells (AID 1963824); note: nearly all actives have a fitted effect of over 35% in size
Summary of the method: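 SYK-inhibitor-resistant MV4-11 AML cells were seeded at 500 per well onto compound and cultured 72 hours (37 °C, 5% CO2). CellTiter-Glo was then added, and after 10 min at room temperature, luminescence gave viability.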

[2] = Cellular viability qHTS for adrenocortical cancer (ACC) cell line SW-13 (AID 1963989); conditions: SW-13 ACC cells viability, CellTiter-Glo, 48 h; activity (max response): active compounds read low; note: nearly all actives have a fitted effect of over 65% in size;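 for activity (max response): cells grown in serum-free medium with ITS supplement; % is set by controls: 0 for no effect and ±100 for the full control effect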
Summary of the method: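 Viability was read as CellTiter-Glo luminescence after 48 h compound treatment (up to 46 uM final) of SW-13 cells grown serum-free; titration curves were fit with a four-parameter logistic model to give IC50 and efficacy.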

[3] = Cellular viability qHTS for adrenocortical cancer (ACC) cell line NCI-H295R (AID 1963990); note: nearly all actives have a fitted effect of over 60% in size
Summary of the method: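 CellTiter-Glo ATP luminescence, read 48 h after compound addition, measured viability of NCI-H295R adrenocortical cells grown serum-free with ITS. Final concentrations spanned up to 46 uM. Data normalized to DMSO and doxorubicin, fitted for IC50 and maximal response.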
Potency is the fitted concentration of half-maximal effect.

| SMILES | Potency [1] | Potency [2] | Potency [3] | activity (max response) [2] |
| --- | --- | --- | --- | --- |
| CC[C@@]1(O)C(=O)OCc2c1cc1n(c2=O)Cc2c-1nc1cc(F)c(C)c3c1c2[C@@H](N)CC3 | 0.0042 µM (active) | 0.794 µM (active) | 5.01 µM (active) |  |
| OCCN1CCN(CCCN2c3ccccc3Sc3ccc(Cl)cc32)CC1 | 8.41 µM (active) | 6.51 µM (active) | 2.59 µM (active) |  |
| COc1ccc2[nH]c(C(=O)N3CCC(CC(C)(C)O)CC3)cc2c1 | 18.6 µM (active) |  | inactive | -4.14% |
| CC(=O)N[C@H]1CSSC[C@@H](C(N)=O)NC(=O)[C@H](C(C)C)NC(=O)[C@H](C)NC(=O)[C@H](Cc2cnc[nH]2)NC1=O | inactive |  | inactive | -0.986% |
| C[C@]12CCC(=O)C=C1C=C[C@@H]1[C@@H]2CC[C@@]2(C)[C@H]1CC[C@@]21CCC(=O)O1 | inactive |  | inactive | 8.87% |
| O[C@@H](c1cc(C(F)(F)F)nc2c(C(F)(F)F)cccc12)[C@H]1CCCCN1 | 9.44 µM (active) | 16.4 µM (active) | 5.17 µM (active) |  |
| CO[C@@H]1[C@@H](OC)[C@H](C)[C@@](O)(CC(=O)O)O[C@H]1[C@H](C)[C@H]1O[C@@]2(CC[C@@](C)([C@H]3CC[C@@](C)([C@@H]4O[C@@H]([C@H]5O[C@](C)(O)[C@H](C)C[C@@H]5C)C[C@@H]4OC4C[C@H](OC)[C@@H](OC)[C@H](C)O4)O3)O2)C[C@H](O)[C@H]1C (some centres undefined) | 0.596 µM (active) | 1.46 µM (active) | 1.16 µM (active) |  |
| COc1cc(N2CCC(N3CCN(C)CC3)CC2)ccc1Nc1ncc(Cl)c(Nc2ccccc2P(C)(C)=O)n1 | 130 nM (active) and 23.5 nM (active) | 1 µM (active) | 1.12 µM (active) |  |
